The source of these data is the OligoGym collection.
Note: reference of the scale not given here.

The target of the first experiment is NEUROD6. Briefly: pooled miR-30 sensor sort-seq; sequence = guide strand. As to conditions: shRNA.
The sequence TCAGAAACTAGTAAACACCTTA showed a sensor-assay potency score (higher = more potent) of 0.248.

On to TGTCTCCTGAACTTGACCCTTT, for which the sensor-assay potency score (higher = more potent) is -0.00785.

With TTTGTCTTAATTAGACAGGGGA, the sensor-assay potency score (higher = more potent) is -0.0326.

In turn, TTCTCTAGAAAACTTTCTGCAC returned a sensor-assay potency score (higher = more potent) of -0.894.

AATAGTTGAAACACACTTCAGA: the sensor-assay potency score (higher = more potent) was -0.228.

TTTTCATCTTCCTCTTCCCTGT: the sensor-assay potency score (higher = more potent) is -0.025.

The target in a further experiment is NF1. The description is as above. As to conditions: shRNA.
In turn, TAGCAGTAACTCTTTGTCGTTT had a sensor-assay potency score (higher = more potent) of -0.737.

In turn, TATTACTGTAGCTTCTATCAGA returned a sensor-assay potency score (higher = more potent) of -0.358.

Regarding TTTGCTTTGAAAACGGTCCTGC, the sensor-assay potency score (higher = more potent) was 0.844.

TAACTGATGAAGAACCAGCAGA had a sensor-assay potency score (higher = more potent) of -0.956.

In turn, TACTAAGAAAGTAACAACGTGG returned a sensor-assay potency score (higher = more potent) of 0.245.

On to TAAAATAGCAATATCATCCCAC, for which the sensor-assay potency score (higher = more potent) came out at 0.315.

In turn, TAGAAGGAATATCACATCCTAC yielded a sensor-assay potency score (higher = more potent) of -0.685.

In turn, TTTGTAGATAGGTAGCACCATA yielded a sensor-assay potency score (higher = more potent) of -1.19.

As to TTGTAGGACAATCAGATGCTAT, the sensor-assay potency score (higher = more potent) is -0.838.

TATTCTACCATCTTATTCCTAA had a sensor-assay potency score (higher = more potent) of -0.177.
